The results in this text go back to PubChem BioAssay AID2235 (The Scripps Research Institute Molecular Screening Center, 2010).

Broadly, the inhibition is the relative decrease from the control value, in per cent.

The campaign covered roughly 320,000 compounds. About 2,800 (0.88%) were called active. The entries come from a sample that favours actives as a whole. Unmarked numbers belong to inactive results.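 The calls were made as follows: active = inhibition above the mean inhibition of all tested compounds plus 3 SD, computed separately for each screening campaign (cut at about 15% in these data); inactive = the rest.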

Serine/threonine-protein phosphatase PP1-alpha catalytic subunit (Homo sapiens), sequence (P62136 whole entry, looked up): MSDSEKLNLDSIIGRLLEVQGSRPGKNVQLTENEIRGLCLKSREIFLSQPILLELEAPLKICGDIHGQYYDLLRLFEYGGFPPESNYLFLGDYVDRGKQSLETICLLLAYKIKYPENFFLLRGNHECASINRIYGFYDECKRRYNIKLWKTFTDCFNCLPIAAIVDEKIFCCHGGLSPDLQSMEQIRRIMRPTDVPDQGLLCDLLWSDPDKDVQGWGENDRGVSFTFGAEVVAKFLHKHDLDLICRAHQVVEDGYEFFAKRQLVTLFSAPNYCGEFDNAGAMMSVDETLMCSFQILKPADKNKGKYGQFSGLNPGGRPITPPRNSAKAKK

This assay addresses Serine/threonine-protein phosphatase PP1-alpha catalytic subunit (Homo sapiens) (UniProt P62136). As to the kind of experiment: PP1-alpha phosphatase inhibitors, primary screen, counter-screen for PP5 inhibitor project, biochemical, fluorescence, OMFP substrate, single point (AID 2235). The settings on record: purified PP1alpha, at 6.7 µM, hits give high values. In general terms: A counterscreen serves to expose hits that act by an unwanted route or on another target.
Regarding `C/C(=N\NC(=O)CC(C)C)c1c(C(F)(F)F)[nH]n(-c2nc3ccccc3s2)c1=O`, the inhibition is 4.43%.
On to `Cc1cccc(OCC(O)Cn2c(=N)n(CCN3CCOCC3)c3ccccc32)c1` (configuration not stated), for which the inhibition is 26% (active).
As to `COc1ccccc1C(=O)NC(=O)COC(=O)C1CC1`, the inhibition is -1.39%.
Next, `O=C(NCCc1ccccc1)C1CCC(Cn2c(=O)c3ccccc3n(Cc3cccnc3)c2=O)CC1` (configuration not stated): -0.9%; `O=C1CC(c2c(F)cccc2Cl)C(n2cncn2)C(O)=C1C1NCCc2ccccc21` (configuration not stated): 3.05%.
`Cc1ccc2c(CN3CCN(S(=O)(=O)c4ccccc4C(F)(F)F)CC3)cc(=O)oc2c1`: the inhibition is 16.8% (active).
`C=CCNC(=O)CSc1nc2scc(-c3ccco3)c2c(=O)n1CC=C`: the inhibition was 3.47%.
The result for `Cc1cccc2cc(CN(Cc3cccs3)C(=S)NCc3ccco3)c(=O)[nH]c12` reads 16.9% (active); that for `CCOc1ccc(CNC(=O)C2CCCN(c3nnc(C)c4c(C)n(-c5ccccc5)nc34)C2)cc1` (configuration not stated), 1.12%; that for `COc1cc(Br)c(-c2sc(Nc3ccccc3)n[n+]2-c2ccccc2)cc1OC`, -0.57%.
On to `C[C@H](NC(=O)[C@@H]1Cc2ccccc2CN1C(=O)OC(C)(C)C)C(=O)NC1CCCC1`, for which the inhibition is -1.9%.
The result for `CC1(C)O[C@@H]2[C@H](O1)[C@@H](CO)O[C@H]2n1c(N2CCCCC2)nc2c(N)ncnc21` reads -3.13%.
Consider `COc1ccc(C)cc1Nc1n[n+](-c2ccccc2)c(-c2cccc(Cl)c2Cl)s1`, for which the inhibition was 15.2% (active).
Turning to `Cc1nnc(NC(=O)CCC(=O)N2CCC(C)CC2)s1`, the inhibition is -0.54%.
Take `COc1ccc(/C=N/NC(=O)c2cc(-c3cccc(C)c3)nc3ccccc23)cc1O`: the inhibition was -0.69%.
As for `Cc1ccc(N2C(=O)C3C4C=CC(CC4)C3C2=O)cc1Br` (configuration not stated), the inhibition is -2.3%.
With `O=C(Nc1ccc(C(=O)N2CCOCC2)cc1)Nc1cccc(C(F)(F)F)c1`, the inhibition was 0.27%.
Turning to `COc1cc(-c2nn3c(-c4cccc(C)c4)nnc3s2)cc(OC)c1OC`, the inhibition was 7.7%.
Consider `O=S(=O)(c1ccc(F)cc1)N1CCN(C(=S)NCc2ccco2)CC1`, for which the inhibition was -1.26%.
Next, `Cc1nn(-c2ccc([N+](=O)[O-])cc2)c(N)c1-c1ccccc1`: -0.19%; `O=C(NCc1ccccc1)C(c1cccnc1)N(C(=O)c1csnn1)c1ccc(F)cc1` (configuration not stated): 8.74%; `CCN(CCNC(=O)C1=C(C)C(=O)OC12CCC(C)CC2)c1ccccc1` (configuration not stated): -1.92%.
As to `CC(C)(C)Nc1nc(-c2ccccn2)nc2ccccc12`, the inhibition was 18.4% (active).
Regarding `NS(=O)(=O)c1ccc(NC(=S)Nc2ccc(Br)c(Cl)c2)cc1`, the inhibition was 0.34%.
In the case of `COc1ccc(S(=O)(=O)N2CCOC2CNC(=O)C(=O)NCc2ccncc2)cc1OC` (configuration not stated), the inhibition was -2.33%.
In the case of `Cc1c(-c2nn(C)c(=O)c3ccccc23)oc2ccc(F)cc2c1=O`, the inhibition was 3.07%.
As for `O=C1/C(=C/c2cccs2)CCC1C1CCCC1` (configuration not stated), the inhibition is -2.41%.
`C[N+](C)(C)CCOP(=O)([O-])OC[C@H](O)CO`: the inhibition is -5.96%.
Next, `Cc1ccc(S(=O)(=O)N2[C@@H](c3cccc(Cl)c3)C(C(=O)O)=CC[C@H]2c2ccc(Cl)c(Cl)c2)cc1`: 21.6% (active); `CCCCCN(C(=O)NC(=O)Nc1cccc(C)c1C)S(C)(=O)=O`: 4.61%; `COc1cccc(/C=N/Nc2cc(C)nc(-c3ccccc3O)n2)c1O`: 6.15%.
For the molecule `O=C1NN(c2ccccc2)C(=O)/C1=C/c1ccc(-c2cccc(C(=O)O)c2)o1`, the inhibition is 5.88%.
Regarding `O=C(CC(c1ccccc1)c1cc(Cl)ccc1O)NCCN1CCOCC1` (configuration not stated), the inhibition was -1.01%.
With `N#Cc1ccc(Oc2cc(C(F)(F)F)nc(-c3ccccn3)n2)cc1`, the inhibition is -1.29%.
Next, `CC(C)NC(=O)NC(=O)COC(=O)c1ccc(NC(=O)CC#N)cc1`: -2.32%.
In the case of `O=C(c1cn(-c2ccccc2)nc1-c1cccnc1)N1CCN(S(=O)(=O)c2ccccc2F)CC1`, the inhibition was -1.36%.
Next, `COc1cc(/C=C/C(=O)OCC(=O)NC(=O)NCc2ccccc2)ccc1OCC#N`: -4.2%.
Consider `Cc1ccc(OCC(=O)N2CCN(S(=O)(=O)c3ccc(Cl)s3)CC2)cc1C`, for which the inhibition was 2.28%.
For `Cc1cc(NC(=O)CSCc2nc(-c3cccc(Cl)c3)oc2C)no1`, the inhibition is 0.91%.
For `COc1ccc(C(C#N)Nc2ccc(C)cc2)cc1` (configuration not stated), the inhibition is -2.92%.
The result for `CCOc1ccc(C(=O)NC(C(=O)NCc2ccccn2)C(C)C)cc1` (configuration not stated) reads 1.59%; that for `O=C(C1=C(O)C(=O)N(Cc2ccccc2)C1c1cccnc1)c1ccco1` (configuration not stated), 0.59%.
`Cc1ccc(NC(=S)NC(NC(=O)Cc2cccc3ccccc23)C(Cl)(Cl)Cl)cc1` (configuration not stated): the inhibition was 16.6% (active).
On to `CCOc1ccc(-c2n[nH]c(=S)n2/N=C/c2cc3c(cc2[N+](=O)[O-])OCO3)cc1`, for which the inhibition was 1.23%.
For the molecule `CN1C(=O)/C(=C\c2ccc(-c3ccccc3)o2)SC1=S`, the inhibition is -2.09%.
As for `O=C(Nc1cccc(F)c1)c1cc(-c2ccco2)nc2ccccc12`, the inhibition was 17% (active).
As for `N=c1n(Cc2ccc(Cl)cc2)c2ccccc2n1CC(O)c1ccco1` (configuration not stated), the inhibition was 21.9% (active).
On to `COc1cc(NC(=O)COC(=O)c2cnc(C)cn2)c(C)cc1[N+](=O)[O-]`, for which the inhibition was -3.47%.
Take `O=C(N=C1SC2CS(=O)(=O)CC2N1c1cc(Cl)ccc1Cl)C1CC1` (configuration not stated): the inhibition is 18.9% (active).
For `O=C(CSc1nc2ccccc2c(=O)n1CCCO)NC1CC1`, the inhibition was -4.92%.
`O=C(NCc1cccs1)c1cc(-c2ccccn2)nc2ccc(Br)cc12`: the inhibition is 0.34%.
Consider `COc1ccc2c(CN3CCN(S(=O)(=O)c4cccs4)CC3)cc(=O)oc2c1`, for which the inhibition is 4.63%.
With `O=S(=O)(c1cccc(-c2cn3ccccc3n2)c1)N1CCCC1`, the inhibition is -0.43%.
As for `COc1ccc(N2CCN(S(=O)(=O)c3ccc4c(c3)NC(=O)C(C)C(=O)N4)CC2)cc1` (configuration not stated), the inhibition was -1.74%.
For the molecule `CCOC(=O)C1=C(CCc2ccccc2)NC(=O)NC1c1ccc2ccccc2c1` (configuration not stated), the inhibition was 9.37%.
`COc1ccc(N(CC(=O)N/N=C/c2cccc3c2OCCO3)S(=O)(=O)c2ccc(NC(C)=O)cc2)cc1`: the inhibition is 4.91%.
Regarding `CCOc1ccc(NC(=O)CCNC(=O)c2ccc(Br)cc2)cc1`, the inhibition is 1.21%.
With `COc1ccc(/C=N/NC(=O)CNC(=O)c2ccc(S(=O)(=O)N3CCCC3)cc2)c(OC)c1`, the inhibition was 0.14%.
With `OCCNc1nc(Nc2ccc(Cl)c(Cl)c2)nc2ccccc12`, the inhibition was 23.4% (active).
As to `O=C(c1ccc(Cl)c(S(=O)(=O)N2CCCCCC2)c1)N1CCN(c2ccc(O)cc2)CC1`, the inhibition is 5.02%.
For `COc1ccc2nc(NC(=O)NC3CCCCC3)sc2c1`, the inhibition was 0.1%.
Take `O=C(CSc1nnc(C2CC2)n1Cc1ccccc1)Nc1cccnc1Cl`: the inhibition is 18% (active).
Take `COc1ccc(C(=O)Nc2ncc3c(n2)-c2ccccc2CC3)cc1`: the inhibition was -1.56%.
The result for `O=C(NCc1ccccn1)c1ccc2nc(-c3ccco3)c(-c3ccco3)nc2c1` reads 31.1% (active); that for `O=S(=O)(NCc1ccc2c(c1)OCO2)c1cccc2nsnc12`, -1.4%; that for `Cc1ccc(N=C2NC(=O)c3cccc([N+](=O)[O-])c32)cc1`, -1.21%.
In the case of `CCOC(=O)N1CCN(C(=O)c2ccc3c(=O)n(CCc4ccc(OC)c(OC)c4)c(=O)[nH]c3c2)CC1`, the inhibition was 4.83%.
Regarding `CC(Oc1ccc2ccccc2c1)C(=O)NNC(=S)NC(=O)c1ccco1` (configuration not stated), the inhibition is 0.47%.
`CCCC[C@H]1COCCS(=O)(=O)N1Cc1cccc(Cl)c1`: the inhibition was -6.26%.
On to `COc1ccccc1/C=N\Nc1cc(C)nc(-n2nc(C)cc2C)n1`, for which the inhibition is 30.7% (active).
The result for `CC(=O)Nc1ccc(S(=O)(=O)NC(C)C(=O)OCC(=O)NC2CCCC2)cc1` (configuration not stated) reads -2.23%; that for `Cc1ccc(-c2cc(C(=O)NCc3cn(C)nc3C)c3cc(Br)ccc3n2)cc1`, 15.4% (active); that for `O=C1OC(c2ccc(Cl)cc2)=N/C1=C\c1cccnc1`, -0.8%.
The result for `CCCCCCCC(=O)NC(Nc1ccccc1OC)C(Cl)(Cl)Cl` (configuration not stated) reads 4.91%; that for `COc1ccc(OC(C)C(=O)Nc2cccnc2)cc1` (configuration not stated), 3%; that for `Cc1cc(C(=O)CCl)c(C)n1CC1COc2ccccc2O1` (configuration not stated), -1.57%.
On to `CCOC(=O)c1cc(-c2ccc(F)cc2)n(CC(=O)NCc2ccccn2)c1C`, for which the inhibition was -3.29%.
With `COc1ccc(/C=N/NC(=O)c2ccc3c(c2)OCCO3)c(OC)c1`, the inhibition was -5.02%.
As for `CCC(C)(C)NC(=O)C(c1ccc(O)cc1)N(C(=O)Cn1nnc2ccccc21)c1ccc(NC(C)=O)cc1` (configuration not stated), the inhibition is 4.46%.
On to `COc1cc(C2C(C(=O)c3ccc(C)o3)=C(O)C(=O)N2CCc2ccccc2)ccc1O` (configuration not stated), for which the inhibition is 32.7% (active).
On to `O=C(Nc1nc(-c2ccco2)c(-c2ccco2)s1)c1ccco1`, for which the inhibition is 26.9% (active).
As for `COc1ccc(-c2ocnc2C(=O)Nc2ccc3c(c2)CCC3)cc1`, the inhibition is -2.76%.
For the molecule `COc1cnc(-c2ccccn2)nc1Oc1ccc(C(C)(C)C)cc1`, the inhibition was 57.9% (active).
Next, `CCCCn1c(N)c(N(CC(C)C)C(=O)c2cccc(S(=O)(=O)N3CC(C)OC(C)C3)c2)c(=O)[nH]c1=O` (configuration not stated): -0.35%.
Turning to `CC(C)c1cc(C(N)=O)c(NC(=O)c2cccc(COc3ccc(Br)cc3)c2)s1`, the inhibition is 6.73%.
The result for `CC(=O)N1CCCc2cc(S(=O)(=O)N3CCCC(C(=O)N4CCN(c5cccc(Cl)c5)CC4)C3)ccc21` (configuration not stated) reads -0.49%; that for `CC(=O)Nc1ccc(NC(=O)CSc2nnc(C3CC3)n2-c2ccccc2)cc1`, -2.45%.
